Data published in PubChem BioAssay AID431 (Sanford-Burnham Center for Chemical Genomics, 2006).
About 1,100 (1.7%) of roughly 63,000 compounds were called active. This excerpt belongs to a sample that is enriched for actives. Potency and affinity values are given separately. Unmarked numbers belong to inactive results.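 How the source made its calls: active means compounds whose percent cytotoxicity in the single-dose primary screen, scaled between solvent and toxic-drug controls, exceeds 50; inactive means the rest.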

Assay: viability loss of HPDE-C7K cells – cell-based, fluorescence, HTS, primary screen (AID 431);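 further: 0% = DMSO solvent wells and 100% = doxorubicin-treated wells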
Details: HPDE-C7K KRASV12 cells, Alamar Blue viability, 48 h; at 10 µM; stronger effect = higher value

Compound | cytotoxicity
CCNc1sc(C(=O)c2cccs2)c(N)c1C#N | -11.8%
COc1ccc(OC)c(S(=O)(=O)NCc2cn3c(C)csc3n2)c1 | -5.8%
O=C(NC1CCCCCC1)c1c(O)c2ccccc2[nH]c1=O | -13.7%
COC(=O)c1ccc(Cl)c(NS(=O)(=O)c2ccc3c(c2)OCCO3)c1 | 63.6% (active)
Cc1cc(C)nc(SC(C)C(=O)Nc2ccc(S(N)(=O)=O)cc2)n1 (stereo unspecified) | -10.7%
Cc1ccc(C(=O)CSc2nnc(CNc3ccc(C)cc3C)n2Cc2ccco2)cc1 | 30.1%
Cc1cc(C)cc(NC(=O)Cn2ncn3c(cc4ccccc43)c2=O)c1 | -13.3%
Cc1nnc2ccc(N3CCN(c4cccc(C(F)(F)F)c4)CC3)nn12 | 3.9%
CC(C)CC(=O)Nc1c2c(nn1-c1ccc(F)cc1)CSC2 | -0.6%
COCCCNc1oc(COc2ccc(Cl)cc2Cl)nc1C#N | 18.7%
COc1ccc2nc3oc(C(=O)N4CCN(c5cccc(Cl)c5)CC4)cc3cc2c1 | 25.9%
O=C(CN(Cc1ccco1)C(=O)CNS(=O)(=O)c1ccc(Cl)cc1)NCc1ccc(F)cc1 | 77.7% (active)
CCOC(=O)Cn1c(=O)n(Cc2ccco2)c(=O)c2ccc(C(=O)NCCc3ccccc3)cc21 | 7.3%
Cc1ccccc1Nc1cc2ccccc2c(=O)[nH]1 | 73.3% (active)
COC(=O)CN(c1cc(C(F)(F)F)ccc1Cl)S(C)(=O)=O | -0.9%
COC(=O)c1c(C(=O)OC)c2n(c1C)Cc1ccccc1C2 | 3%
CS(=O)(=O)N1CCC(c2noc(-c3ccc(C(F)(F)F)cc3)n2)CC1 | 0.2%
COC(=O)c1ccccc1S(=O)(=O)N(Cc1ccco1)Cc1cc2cc(OC)ccc2[nH]c1=O | -1.7%
COc1ccc(S(=O)(=O)N(C)CC(=O)NC2CCCC2)cc1Cl | -18%
O=C(CNC(=O)c1ccco1)OCc1ccc(Cl)cc1 | -3%
CCN(CC)c1ccc(NC(=O)c2cc3ccccc3o2)c(C)c1 | -6%
Cc1ccccc1NC(=O)c1c(F)c(F)c(F)c(F)c1F | -12%
COc1ccc(C(=O)c2ccc(N3CCOCC3)cc2)c(OC)c1 | 4.5%
COc1ccc2c(c1OC)C(=O)N1c3ccccc3C(=O)N(c3ccccc3)C21 (stereo unspecified) | 38.7%

Compound | cytotoxicity
Cc1ccc(C)c(OCC(=O)Nc2nonc2NC(=O)COc2cc(C)ccc2C)c1 | 74.3% (active)
Nc1c(C(=O)NC2CCCCC2)c2nc3ccccc3nc2n1/N=C/c1ccco1 | 4.7%
O=C(CCn1c(=O)[nH]c2ccccc2c1=O)N1CCN(c2cccc(C(F)(F)F)c2)CC1 | -4.3%
O=C(CN(Cc1ccco1)C(=O)CNS(=O)(=O)c1ccccc1)NCc1ccc(F)cc1 | 2.2%
CCc1nnc(NC(=O)CSc2nnc(Cc3ccccc3)n2-c2ccccc2)s1 | -4.7%
CCCn1c(C)nc2c(c1=O)c1nc3ccccc3nc1n2CCC1=CCCCC1 | 16.1%
CC1Oc2ccccc2N(CC(=O)c2cccc(Cl)c2)C1=O (stereo unspecified) | -8.4%
N#CC1=C2SCN(c3ccc(F)cc3)CN2C(=O)CC1c1cccc(F)c1 (stereo unspecified) | 1.2%
CCC1S/C(=C(\C#N)C(=O)NCc2ccco2)N(c2ccc(Br)cc2)C1=O (stereo unspecified) | -5.6%
O=C(c1ccc2ccccc2c1)N1CCN(c2ccccc2)CC1 | -11.6%
CC(C)(C)NC(=O)c1ccc2nccnc2c1 | 12.3%
CCN(C(C)=O)c1nnc(CSc2nc3ccccc3s2)s1 | 23.5%
CCN1CCCC1CNc1ncnc2c1[nH]c1ccc(Cl)cc12 (stereo unspecified) | 10.9%
CC(=O)Nc1ccc(NC(=O)Oc2ccccc2)cc1 | -2.5%
Cc1[nH]c(=O)[nH]c1CN1CCCCC1 | -10.3%
CCOC(=O)N1CCN(C(=O)c2cc(-c3ccc(OCC)cc3)nc3ccccc23)CC1 | 63.5% (active)
CCc1nc(OCCN(CC)CC)c2oc3ccccc3c2n1 | 15.9%
COc1ccc(OC)c(-n2c(O)cnc2Nc2nc(C)cc(C)n2)c1 | -6.2%
COC(=O)c1cn(NC(=O)c2cccc(N(C)C)c2)c(=O)c2ccccc12 | -1.6%
O=C(CSc1nnnn1-c1ccccc1)CSc1nnnn1-c1ccccc1 | 3%
CC(=O)NCCCc1c[nH]c2ccc(Cl)cc12 | 5.3%
Cc1ccc2nc(NCCO)nc(-c3ccccc3)c2c1 | 16.3%
CCN(CC)CCN1C(=O)C(=O)/C(=C(/O)c2ccc(Cl)cc2)C1c1ccncc1 (stereo unspecified) | -16.4%
Cc1cc(C)nc(SC2=CS(=O)(=O)c3ccccc32)n1 | 2.9%

Compound | cytotoxicity
COc1ccc(OC)c2c(N)c(C#N)c(C(F)(F)C(F)(F)F)nc12 | 2.9%
Cc1ccc(NC(=O)CSC2=C(C#N)C(c3ccco3)C3=C(CCCC3=O)N2)cc1 (stereo unspecified) | 2.1%
O=C(Nc1ccc(OC(=O)c2ccco2)cc1)c1ccco1 | -0.1%
COc1ccc(OC)c(NC(=O)CN(c2ccc(C)cc2)S(=O)(=O)c2c(C)noc2C)c1 | 1.7%
O=S(=O)(c1ccc(C2CCCCC2)cc1)N1CCN(c2ncccn2)CC1 | 0.7%
CCOC(=O)N1CCN(C(=O)c2cn(C)c(=O)c3c2c2ccccc2n3C)CC1 | 4.1%
COc1ccccc1NC(=O)CSc1nnc(C)n1Cc1ccccc1 | -12.1%
CCOc1ccccc1NC(=O)Cn1nnc(C(=O)NCc2ccco2)c1N | 55.3% (active)
CCCCCCOC(=O)C(C#N)c1nc2ccccc2nc1N1CCCCC1 (stereo unspecified) | -16.1%
CCOC(=O)C(C)Oc1ccc(C2NC(=O)NC(C)=C2C(C)=O)cc1Br (stereo unspecified) | 8.9%
CN(C)/C=C1/Sc2ccccc2C1=O | -18.3%
CCCCOC(=O)c1[nH]c2c(c1C)C(=O)CC(c1cc(OC)c(OC)c(OC)c1)C2 (stereo unspecified) | 4.1%
O=C(NC1CCCCC1)C(c1ccc(F)cc1)N(Cc1ccco1)C(=O)Cn1nnc2ccccc21 (stereo unspecified) | -8.2%
Cn1nnnc1SCC(=O)N1CCc2ccccc2C1 | -12.2%
COc1ccc2[nH]c(=O)c(C(c3nnnn3C(C)(C)C)N(Cc3ccco3)CC3CCCO3)cc2c1 (stereo unspecified) | -29.6%
Cc1sc(NC(=O)c2ccco2)c(C(c2ccncc2)N2CCOCC2)c1C (stereo unspecified) | -8.8%
O=C(CCCn1c(=S)[nH]c2cc3c(cc2c1=O)OCO3)N1CCN(c2ncccn2)CC1 | -12.6%
CCn1c(SCC(=O)Nc2ccc(S(N)(=O)=O)cc2)nnc1-c1cccc(OC)c1 | 6.1%
COc1ccc2c(c1OC)C(=O)N1c3ccccc3C(=O)N(c3ccc(F)cc3)C21 (stereo unspecified) | 12.3%
ONC(=Nc1ccccc1)C(=Nc1ccccc1)NO | -6.3%
N#CC1=C(N)n2c(s/c(=C\c3ccco3)c2=O)=C(C#N)C1c1ccco1 (stereo unspecified) | 5.8%
CC1CCN(S(=O)(=O)c2ccc3[nH]cc(C(=O)NCCN4CCOCC4)c(=O)c3c2)CC1 | 57.8% (active)
CCOC(=O)Cn1c(C)c(C#N)c2ccccc21 | 8.1%
COc1cc2c(C(=O)N3CCN(Cc4ccc5c(c4)OCO5)CC3)cn(C)c(=O)c2cc1OC | -9%

Compound | cytotoxicity
Cc1c(N=C2SCC(=O)N2c2c(C)n(C)n(-c3ccccc3)c2=O)c(=O)n(-c2ccccc2)n1C | 15.2%
COc1ccc(-c2noc(COc3ccc4ccccc4c3Br)n2)cc1OC | 58% (active)
C/C(=N\O)C(=O)C(CN1CCCCC1)CN1CCCCC1 | -6.8%
CCOC(=O)c1c(C)oc2c1c(C=NC1CCS(=O)(=O)C1)c(O)c1ccccc12 (stereo unspecified) | 23.8%
Cc1[nH]nc2c1C(C(C)C)C(C#N)=C(N)O2 (stereo unspecified) | 7.9%
CC(C)CCn1c(SCC(N)=O)nc2c1c(=O)n(C)c(=O)n2C | -10.1%
O=c1c2c3nc4ccccc4nc3n(/N=C/c3ccco3)c2ncn1CCC1=CCCCC1 | 30%
NC(=O)C1CCCN(Cc2ccc(Cl)cc2)C1 (stereo unspecified) | -10.3%
O=C(Nc1ccc2c(c1)OCO2)c1ccc(Br)c(S(=O)(=O)N2CCCC2)c1 | 14.5%
CCNC(=O)CCC(=O)Nc1cc(Cl)ccc1C | -14.8%
Cc1oc(-c2cccc(Cl)c2)nc1CN1CCC(C(=O)N2CCN(c3ccccc3F)CC2)CC1 | 62% (active)
C=CCn1cnc2c(c1=O)c1nc3ccccc3nc1n2-c1ccc(Cl)cc1 | 0.8%
O=C(NCc1ccco1)C1CCN(c2nnc(-n3cccc3)s2)CC1 | -3.4%
COCCN(C(=O)Cc1cccs1)c1nnc(-c2ccncc2)s1 | -16.9%
COc1ccc(C(N)=O)cc1NC(=O)CC(O)(C(F)(F)F)C(F)(F)F | -2%
Cc1nn(Cc2ccccc2Cl)c(C)c1NC(=O)C1C2CCC(O2)C1C(=O)O (stereo unspecified) | 0.4%
CCOC(=O)N1CCN(C(=O)c2ccccc2CCc2ccccc2)CC1 | 12.2%
CCOc1ccc(NC(=O)CCS(=O)(=O)c2ccc3c(c2)CCCN3C(C)=O)cc1 | -19.8%
CCOc1ccc(C2C3=C(CCCC3=O)Nc3nc(C(F)(F)F)nn32)cc1OC (stereo unspecified) | 1.4%
CCOC(=O)c1[nH]c2ccccc2c1NC(=O)CN1CCCCC1 | -11.1%
CCOC(=O)c1c(N)sc2c(OC)c(Br)ccc12 | 58.8% (active)
C=CCOc1ccccc1/C=N/O | -4.8%
COc1cccc(Oc2cncnc2-c2ccc(OC)cc2O)c1 | 21.1%
CCc1ccccc1S(=O)(=O)Cc1ccc(C(=O)NCC2CCCO2)o1 (stereo unspecified) | -0.8%
